{"source": "PubChem BioAssay AID493168", "about": "(National Center for Advancing Translational Sciences (NCATS), 2011)", "note": "Records with an inconclusive call do not appear. Activity calls are given as the source filed them. Calls come from the whole dose curve; as a rule, active = well fitted inhibition curve with a large enough effect; inconclusive = small, poorly fitted or top-dose-only effect, or effect the other way; inactive = flat fitted curve, though single readings scatter. Potency is the fitted concentration of half-maximal effect."}
{"target": "Ubiquitin carboxyl-terminal hydrolase 2 (Homo sapiens) (UniProt O75604)", "sequence (O75604 whole entry, looked up)": "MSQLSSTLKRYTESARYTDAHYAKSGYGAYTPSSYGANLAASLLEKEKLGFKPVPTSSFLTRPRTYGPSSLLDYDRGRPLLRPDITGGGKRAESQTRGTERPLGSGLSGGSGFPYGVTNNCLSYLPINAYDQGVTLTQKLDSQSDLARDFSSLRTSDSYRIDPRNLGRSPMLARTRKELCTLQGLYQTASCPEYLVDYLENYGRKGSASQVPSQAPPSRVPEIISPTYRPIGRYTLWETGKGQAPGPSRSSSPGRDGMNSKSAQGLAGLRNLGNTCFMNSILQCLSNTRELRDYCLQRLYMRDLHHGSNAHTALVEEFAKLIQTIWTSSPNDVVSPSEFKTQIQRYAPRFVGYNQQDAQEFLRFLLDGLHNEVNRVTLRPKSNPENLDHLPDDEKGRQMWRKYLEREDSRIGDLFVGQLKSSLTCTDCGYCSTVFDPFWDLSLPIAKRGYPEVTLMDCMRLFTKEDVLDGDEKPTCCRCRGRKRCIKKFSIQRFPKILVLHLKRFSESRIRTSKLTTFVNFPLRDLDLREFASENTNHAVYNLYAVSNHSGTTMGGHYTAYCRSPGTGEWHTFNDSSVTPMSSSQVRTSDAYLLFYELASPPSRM", "test": "Confirmation Assay for Inhibitors of Ubiquitin-specific Protease USP2a Using CHOP2 as the Reporter; note: nearly all actives have a fitted effect of over 55% in size;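 for activity change, negative = inhibition: plate controls were DMSO wells for no effect and full inhibition by NEM control for full effect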", "settings": "USP2 core, Ub-CHOP2 coupled reporter fluorescence; series mostly up to 38.3 µM; activity change, negative = inhibition: at the top concentration", "in_short": "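USP2 core (10 nM final) was preincubated with compound for 30 min at RT in Tris-HCl pH 8.0, CaCl2, beta-mercaptoethanol, CHAPS. Ub-CHOP2 and reporter substrate (25 nM final each) were added, and fluorescence (Ex 485/Em 531 nm) was read after 60 min.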"}
{"smiles": "CCOc1ccc(NC(=O)CSc2nnc(Cn3c(=O)sc4ccccc43)n2C)cc1", "activity change, negative = inhibition": "-0.518% (inactive)"}
{"smiles": "O=C(NC1CCCC1)C1C2C=CC(C2)C1C(=O)N1CCOCC1", "note": "(stereo not given)", "activity change, negative = inhibition": "4.55% (inactive)"}
{"smiles": "O=C(CSc1nccc(=O)[nH]1)N1N=C2/C(=C/c3ccco3)CCCC2C1c1ccco1", "note": "(stereo not given)", "activity change, negative = inhibition": "-19.1% (inactive)"}
{"smiles": "COc1cccc(C(=O)NCc2ccc3[nH]c(C)cc3c2)c1", "activity change, negative = inhibition": "-0.781% (inactive)"}
{"smiles": "CCOC(=O)Nc1nnc(CCc2ccccc2)s1", "activity change, negative = inhibition": "-0.956% (inactive)"}
{"smiles": "O=C1c2ccccc2CCC12N=NCC2c1ccc(Br)cc1", "note": "(stereo not given)", "activity change, negative = inhibition": "-1.61% (inactive)"}
{"smiles": "Cc1cc(C(=O)OCC(=O)c2cccc([N+](=O)[O-])c2)c2cccc(C)c2n1", "activity change, negative = inhibition": "-9.73% (inactive)"}
{"smiles": "Cc1nc(N(C)C)c2sc(=S)n(C)c2n1", "activity change, negative = inhibition": "0.888% (inactive)"}
{"smiles": "c1ccc(Nc2c3c(nc4ncnn24)CCC3)cc1", "activity change, negative = inhibition": "1.21% (inactive)"}
{"smiles": "CCN(Cc1ccncc1)C(=O)c1cccs1", "activity change, negative = inhibition": "-0.752% (inactive)"}
{"smiles": "NC(=O)c1ncc(C(F)(F)F)cc1Oc1cccc(F)c1", "activity change, negative = inhibition": "1.98% (inactive)"}
{"smiles": "Nc1ccccc1S(=O)(=O)NC1=NCCCCC1", "activity change, negative = inhibition": "2.55% (inactive)"}
{"smiles": "CCc1c(O)nc(SCC(=O)Nc2ccccc2OC)[nH]c1=O", "activity change, negative = inhibition": "3.26% (inactive)"}
{"smiles": "CN(C)c1ccc(NC(=O)CSCc2nc3c(nnn3Cc3ccc(F)cc3)c(=O)[nH]2)cc1", "activity change, negative = inhibition": "1.9% (inactive)"}
{"smiles": "O=C1COc2ccc(C(=O)COC(=O)/C=C/c3ccc(Br)o3)cc2N1", "Potency": "9.27 µM (active)"}
{"smiles": "O=C(COc1ccccc1)N1CCN(C(=O)Cc2ccccc2)CC1", "activity change, negative = inhibition": "-1.37% (inactive)"}
{"smiles": "Cn1nc(CC(=O)NCc2ccc(F)cc2)c2ccccc2c1=O", "activity change, negative = inhibition": "4.3% (inactive)"}
{"smiles": "O=C(NN1C(=O)/C(=C/C=C/c2ccco2)SC1=S)c1ccncc1", "Potency": "13.1 µM (active)"}
{"smiles": "CCC(C(=O)NCc1ccccc1OC)n1nc(C)n2c(cc3occc32)c1=O", "note": "(stereo not given)", "activity change, negative = inhibition": "-0.347% (inactive)"}
{"smiles": "CCCC(c1nnnn1Cc1ccc(OC)cc1)N1CCC(C(N)=O)CC1", "note": "(stereo not given)", "activity change, negative = inhibition": "0.115% (inactive)"}
{"smiles": "Cc1cnc(N)c2c(=O)oc3ccccc3c12", "activity change, negative = inhibition": "5.48% (inactive)"}
{"smiles": "CCc1cc(C(=O)N=Nc2c(O)[nH]c3ccc([N+](=O)[O-])cc23)c2ccccc2n1", "Potency": "14.7 µM (active)"}
{"smiles": "COc1ccc(S(=O)(=O)NCCSCc2ccco2)cc1OC", "activity change, negative = inhibition": "-14.5% (inactive)"}
{"smiles": "Cc1ccc(/C=C/S(=O)(=O)N2CCC(C(=O)O)CC2)cc1", "activity change, negative = inhibition": "1.75% (inactive)"}
{"smiles": "CC(=O)Nc1ccc(Nc2cc(C)nc(Nc3ccc(NC(C)=O)cc3)n2)cc1", "activity change, negative = inhibition": "-0.465% (inactive)"}
{"smiles": "CC(C)(C)C1CCC2(CC1)Nc1cccc3cccc(c13)N2", "activity change, negative = inhibition": "-4.19% (inactive)"}
{"smiles": "COc1cc(C(=O)OCC(=O)Nc2c(F)c(F)c(F)c(F)c2F)cc(OC)c1OC", "activity change, negative = inhibition": "1.98% (inactive)"}
{"smiles": "CCN(CC)c1ccc2nc3ccccc3[n+](CC)c2c1", "activity change, negative = inhibition": "-10.3% (inactive)"}
{"smiles": "O=C(CSc1nc(N2CCCCC2)nc(N2CCCCC2)n1)N1CCN(c2ccccc2)CC1", "activity change, negative = inhibition": "0.372% (inactive)"}
{"smiles": "CCCOc1ccc(N2C(=O)CC(NCCc3ccc(S(N)(=O)=O)cc3)C2=O)cc1", "note": "(stereo not given)", "activity change, negative = inhibition": "0.466% (inactive)"}
{"smiles": "CC1CCN(CC(O)COc2cccc(F)c2)CC1", "note": "(stereo not given)", "activity change, negative = inhibition": "2.47% (inactive)"}
{"smiles": "S=c1[nH]nc(-c2cc(-c3ccco3)[nH]n2)n1-c1cccc2ccccc12", "activity change, negative = inhibition": "-3.18% (inactive)"}
{"smiles": "O=[N+]([O-])c1cc(-c2nnc(Nc3ccccc3)c3ccccc23)ccc1N1CCOCC1", "activity change, negative = inhibition": "4.53% (inactive)"}
{"smiles": "O=S(=O)(Nc1cccc(-c2cn3c(n2)SCC3)c1)c1ccc(F)cc1F", "activity change, negative = inhibition": "-19.9% (inactive)"}
{"smiles": "CCN(CC)S(=O)(=O)c1ccc(-c2nnc(SCC(=O)Nc3ccc4c(c3)OCO4)o2)cc1", "activity change, negative = inhibition": "-22% (inactive)"}
{"smiles": "C=CCn1c(NCc2cc(C)ccc2O)nc2ccccc21", "activity change, negative = inhibition": "0.219% (inactive)"}
{"smiles": "C[C@@H]1CN([C@@H](C)CO)C(=O)c2cc(NC(=O)CCC(F)(F)F)ccc2O[C@H]1CN(C)S(=O)(=O)c1ccc(Cl)cc1", "activity change, negative = inhibition": "0.826% (inactive)"}
{"smiles": "CCC(CO)Nc1nc(CN2CCCCC2)nc2scc(-c3ccccc3)c12", "note": "(stereo not given)", "activity change, negative = inhibition": "-0.544% (inactive)"}
{"smiles": "COC(=O)c1ccc(NC(=O)CSC2=Nc3ccccc3C3CC=NN23)cc1", "note": "(stereo not given)", "activity change, negative = inhibition": "0.248% (inactive)"}
{"smiles": "O=c1/c(=C/c2ccco2)sc2n1CN(c1cccc(Br)c1)CN=2", "activity change, negative = inhibition": "-1.62% (inactive)"}
